In the library only some 2.8% were active in any assay of this set; here they are far more common.
pS6 MEF inh: inhibitors of mTORC1 signaling in Tsc2-/- p53-/- MEF cells. AID 493208. Potency, µM (highest dose often 38.3 µM), inactives show at the top dose activity change, negative = inhibition, hits mostly inhibitors. Tsc2-/- p53-/- MEF, phospho-rpS6 immunofluorescence/PI, 24 h. 44,000 tested, 0.78% active;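 note: potency is the fitted concentration of half-maximal effect; plate controls were DMSO for no effect and rapamycin for full effect; nearly all actives have a fitted effect of over 50% in size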
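Compounds act on Tsc2-/-, p53-/- fibroblasts carrying an empty vector for 24 h before fixation and dual staining for phospho-S6 and DNA (propidium iodide). Values are percentages of cells above a rapamycin-defined pS6/PI threshold.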
GALC G270D act: raises human GALC G270D mutant activity in cells. 45,000 tested, 0.1% active. Potency, µM (doses to about 57.5 µM), most hits filed as activators. P54803. 145M-Twi-hGALC-G270D cells, HMU-beta-Gal fluorescence, 48 h. AID 1159614; note: potency is the fitted concentration of half-maximal effect; 0% is about no effect; nearly all actives have a fitted effect of over 65% in size
Target sequence (P54803 whole entry G286D): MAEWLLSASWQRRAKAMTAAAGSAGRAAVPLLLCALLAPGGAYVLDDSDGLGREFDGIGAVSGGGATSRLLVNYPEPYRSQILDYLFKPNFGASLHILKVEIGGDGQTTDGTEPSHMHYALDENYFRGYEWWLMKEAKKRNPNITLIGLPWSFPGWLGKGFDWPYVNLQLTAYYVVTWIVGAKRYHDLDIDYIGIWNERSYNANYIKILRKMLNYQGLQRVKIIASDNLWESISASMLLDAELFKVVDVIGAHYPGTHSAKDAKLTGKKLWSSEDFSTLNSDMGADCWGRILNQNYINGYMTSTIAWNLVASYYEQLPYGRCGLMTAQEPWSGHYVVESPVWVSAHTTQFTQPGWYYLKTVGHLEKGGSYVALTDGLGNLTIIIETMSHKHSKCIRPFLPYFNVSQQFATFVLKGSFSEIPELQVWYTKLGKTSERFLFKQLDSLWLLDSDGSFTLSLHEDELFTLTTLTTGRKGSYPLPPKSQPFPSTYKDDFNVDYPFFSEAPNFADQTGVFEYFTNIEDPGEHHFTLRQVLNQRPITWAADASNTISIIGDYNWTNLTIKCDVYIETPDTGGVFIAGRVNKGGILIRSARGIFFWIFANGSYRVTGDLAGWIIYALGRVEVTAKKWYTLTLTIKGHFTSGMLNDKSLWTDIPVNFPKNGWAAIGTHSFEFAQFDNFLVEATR
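qHTS, 1536-well; 145M-Twi-hGALC-G270D cells (WT line also made) in DMEM/F12 + 10% FBS; compound incubation on live cells; HMU-β-gal 0.1 mM final, pH 5.2, NaTC; carbonate stop; fluorescence increase = enhanced residual activity.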
S16 viability: S16 Schwann cell cytotoxicity; S16 Pmp22-F2sN Schwann cells viability, CellTiter-Glo, 24 h; Potency, µM (titrated, usually from 57.5 µM), for the others: at the highest dose activity change, negative = cytotoxicity, most hits filed as cytotoxic; 43,000 tested, 0.48% active; AID 1508642; note: potency is the fitted concentration of half-maximal effect; % is set by controls: 0 for no effect and ±100 for the full control effect; nearly all actives have a fitted effect of over 65% in size
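Rat S16 Schwann reporter line, 24 h treatment with library compounds delivered at 23 nL per well. Cell viability by CellTiter-Glo luminescence.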
PMP22 txn: PMP22 gene transcription modulation. S16 Pmp22-F2sN Schwann cells, FLuc/NLuc coincidence luminescence, 24 h. Potency, µM (top dose mostly 57.5 µM), for the others: at the top dose activity change, negative = inhibition, actives largely listed as inhibitors. 43,000 tested, 2% active; active = clear falling dose curves in both reporters; inconclusive = both reporters move, but less clearly or upward; inactive = either reporter flat; the % is the NLuc reporter signal; note: potency is the fitted concentration of half-maximal effect; % is set by controls: 0 for no effect and ±100 for the full control effect
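qHTS, 1536-well. Cells seeded, compounds added by pin tool, 24 h 37C. Nano-Glo reagent 1 (lysis/FLuc), 10 min RT, read; Stop&Glo, 10 min RT, read NLuc.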
NLuc sat counter: inhibits NanoLuc at saturating substrate, PMP22 counter-screen. shares compounds with PMP22 txn. Secreted NLuc enzyme (filtered S16 cell medium), Nano-Glo luminescence. Potency, µM (doses to about 57.5 µM), inactives show at the highest dose activity change, negative = inhibition, hits mostly inhibitors. 690 tested, 4% active. AID 1508638; note: potency is the fitted concentration of half-maximal effect; % is set by controls: 0 for no effect and ±100 for the full control effect
NLuc Km counter: counter-screen for PMP22 expression modulators: NanoLuc inhibition at Km | shares compounds with PMP22 txn | secreted NLuc enzyme, coelenterazine luminescence, Km conditions | Potency, µM (doses to about 57.5 µM), for inactives: at the highest dose activity change, negative = inhibition, actives largely listed as inhibitors | 690 tested, 5% active | AID 1508639; note: potency is the fitted concentration of half-maximal effect; % is set by controls: 0 for no effect and ±100 for the full control effect
FLuc counter: inhibits firefly luciferase, PMP22 counter-screen. Potency, µM (series often up to 57.5 µM), for the others: at the top dose activity, negative = inhibition, actives largely listed as inhibitors. AID 1508640. 690 tested, under 10 active. purified P. pyralis FLuc, luminescence, 10 min. shares compounds with PMP22 txn; note: % of control where 0% means no effect
S16 viab conf: confirmation of cytotoxicity in S16 Pmp22-F2sN Schwann cells (luciferase reporters placed in the Pmp22 gene). AID 1508641. 690 tested, 7% active. shares compounds with PMP22 txn. Potency, µM (doses to about 57.5 µM), inactives show at the highest dose activity change, negative = viability loss, most hits filed as cytotoxic. S16 Schwann cells viability, CellTiter-Glo ATP luminescence, 24 h; note: potency is the fitted concentration of half-maximal effect; % is set by controls: 0 for no effect and ±100 for the full control effect
PMP22 txn conf: PMP22 transcription modulation, confirmatory | shares compounds with PMP22 txn | Potency, µM (top dose mostly 57.5 µM), without a hit: at the top dose activity change, negative = inhibition, usual class: inhibitors | 690 tested, 22% active | S16 Schwann cells Pmp22-F2sN, dual luciferase, 24 h | AID 1508646; active = clear falling dose curves in both reporters; inconclusive = both reporters move, but less clearly or upward; inactive = either reporter flat; the % is the FLuc reporter signal; note: potency is the fitted concentration of half-maximal effect
PMP22 prot conf: rat PMP22 protein level modulation, confirmatory; shares compounds with PMP22 txn; S16 Schwann cells Pmp22-HiBiT, luminescence, 48 h; Potency, µM (titrated, usually from 27.9 µM), for the others: at the top dose activity change, negative = inhibition, actives largely listed as inhibitors; 95 tested, under 10 active; AID 1508647
Starred values were filed as active, the others as inactive; i = inactive; u = inconclusive; x = not tested or not shown. Unless noted, calls come from the whole dose curve; as a rule, active = well fitted curve in the direction sought with a large enough effect; inconclusive = small, poorly fitted or top-dose-only effect, or another doubt; inactive = no such curve, though single readings can be large; an effect the other way counts as inactive or inconclusive.

SMILES	pS6 MEF inh	GALC G270D act	S16 viability	PMP22 txn	NLuc sat counter	NLuc Km counter	FLuc counter	S16 viab conf	PMP22 txn conf	others
COc1ccc(-c2cc(C(F)(F)F)nc(NCCc3ccccc3)n2)cc1	0.0%	i	u	-63.2%	x	x	x	x	x
CCN(Cc1ccccc1)C(=O)c1nn(-c2ccc(OC)cc2)c(=O)c2c1c1ccccc1n2C	0.8%	i	u	18.9µM*	-18.5%	-3.6%	3.1%	20.6%	-41.5%
CCN(CC)C(=O)c1sc2c(c1C)c(=O)n(-c1ccccc1)c(=O)n2Cc1cc(=O)n2ccccc2n1	0.9%	i	-1.5%	11.5µM*	-4.3%	3.3%	-0.3%	-5.3%	-26.9%
CCS(=O)(=O)N1CCC(C(=O)NCCC(C)C)CC1	9.8%	i	10.2%	0.8%	x	x	x	x	x
COc1cc(C(=O)CC2(O)C(=O)N(Cc3ccccc3Cl)c3ccccc32)cc(OC)c1OC (stereo not given)	4.14µM*	i	-6.0%	11.3µM*	-10.6%	-2.4%	8.0%	-2.6%	u
Cc1ccccc1Nc1nn2c(=O)c3ccc(C(=O)NCc4cccs4)cc3nc2s1	-3.0%	i	-27.1%	u	x	x	x	x	x
COc1ccc(NC(=O)c2ccc3c(c2)c(C)c(C)n3Cc2ccc(F)cc2)cc1	u	i	-17.9%	15µM*	-16.7%	-2.8%	-28.2%	-8.7%	0.2%
Cc1cc(C)cc(Nc2cc(C(=O)NCCCN(C)C3CCCCC3)c3ccccc3n2)c1	4.14µM*	i	u	8.91µM*	-4.9%	0.3%	u	17.2µM*	15.3µM*
Cc1cc(C)cc(NC(=O)Cn2cc(C(=O)C3CCCCC3)c3ccccc32)c1	-25.3%	i	2.1%	u	x	x	x	x	x
COc1ccc(NC(=O)c2ccc3oc(=O)c(S(=O)(=O)c4ccc(F)cc4)cc3c2)cc1OC	1.2%	i	-1.2%	-0.8%	x	x	x	x	x
O=C(NCc1ccccc1Cl)c1ccc(Nc2nc3ccccc3n3nnnc23)cc1	-7.4%	i	-18.2%	17.8µM*	-4.8%	-2.2%	2.2%	-22.4%	u
COc1ccc(-c2cc(C(F)(F)F)nc(NCCc3ccccc3)n2)cc1OC	3.2%	i	4.2%	12.9µM*	-14.8%	-18.4%	1.4%	-17.9%	0.7%
CCOC(=O)c1cc2c(=O)n3ccccc3nc2n(CC(C)C)c1=NC(=O)COc1ccc(Cl)cc1	2.4%	i	-5.8%	16µM*	-14.6%	0.7%	-3.6%	-26.5%	u
Cc1ccc(-c2nnc(Nc3ccc(O)cc3)c3ccccc23)cc1S(=O)(=O)N1CCN(C)CC1	2.0%	i	u	u	x	x	x	x	x
CCOC(=O)c1ccccc1NC(=O)n1ncc2cc(Cl)ccc21	1.6%	i	-2.4%	9.6%	x	x	x	x	x
CCN(CCCNC(=O)c1cc(Nc2ccc(OC)cc2OC)nc2ccccc12)c1cccc(C)c1	2.3%	i	-7.1%	15µM*	-12.9%	-0.5%	-21.5%	-4.2%	-17.8%
CCCN(CCC)C(=O)C(CCC(=O)OCCCN1CCN(CCOC(=O)Cc2c(C)n(C(=O)c3ccc(Cl)cc3)c3ccc(OC)cc23)CC1)NC(=O)c1ccccc1 (stereo not given)	x	i	x	x	x	x	x	x	x
CCCN(CCC)C(=O)CSc1c2c(nc3ccc(Cl)cc13)CCCC2	-12.0%	i	26.9%	u	x	x	x	x	x
COc1ccccc1-c1c(C)nn2c(N3CCN(c4cccc(Cl)c4)CC3)cc(C)nc12	-0.8%	i	3.1%	8.1%	x	x	x	x	x
Cc1ccc(CNC(=O)CN2C(=O)C3CCCCN3c3ccc(C(=O)N(C)C)cc32)cc1 (stereo not given)	-1.8%	i	6.1%	0.4%	x	x	x	x	x
COc1ccc(OC)c(CCNc2ncnc3onc(-c4ccc(F)cc4)c23)c1	-2.2%	i	-2.3%	-50.4%	x	x	x	x	x
Cc1ccc(C(=O)Nc2ccc3nc(SCC(=O)N4CCc5ccccc54)sc3c2)cc1	-6.3%	i	4.9%	-41.7%	x	x	x	x	x
CCc1ccc(C(=O)c2cn(CC(=O)Nc3ccc4c(c3)OCO4)c3ccc(CC)cc3c2=O)cc1	3.0%	i	-4.5%	12.6µM*	-10.6%	-6.2%	5.2%	u	12.2µM*	PMP22 prot conf=u
CCOC(=O)N1CCC(Nc2ccc(Cl)cc2N)CC1	x	i	x	x	x	x	x	x	x
CC(C)c1ccc(OCC(=O)Nc2cc(-c3nc4ncccc4o3)ccc2Cl)cc1	-0.4%	i	21.0%	12.6µM*	-4.9%	4.5%	-8.6%	3.4%	u
SMILES	pS6 MEF inh	GALC G270D act	S16 viability	PMP22 txn	NLuc sat counter	NLuc Km counter	FLuc counter	S16 viab conf	PMP22 txn conf	others
CCCN(CCC)CCCNC(=O)c1cc2c(=O)oc3ccc(C)cc3c2s1	-14.3%	i	u	u	-7.1%	-1.1%	-6.8%	u	u
CCN(CC)CC(=O)OCC(=O)[C@@]1(O)CC[C@H]2[C@@H]3CCC4=CC(=O)CC[C@]4(C)[C@H]3[C@@H](O)C[C@@]21C	x	i	x	x	x	x	x	x	x
O=C(COc1ccccc1)NC1CC(=O)N(c2ccc3c(c2)OCCO3)C1 (stereo not given)	-0.1%	i	2.7%	-8.4%	x	x	x	x	x
COCCNC(=O)c1ccc(-n2c(-c3ccccc3)cc3c2CCC(C)C3)cc1 (stereo not given)	3.7%	i	u	10µM*	-16.0%	u	-4.1%	-5.3%	-38.6%
CC(C)c1ccccc1NC(=O)Cn1cnc2c1c(=O)n(C)c(=O)n2C	-3.8%	x	x	x	x	x	x	x	x
COc1ccc2cc(C=O)ccc2c1	x	i	x	x	x	x	x	x	x
CC(=O)c1ccc(NC(=O)COc2ccccc2-c2nc(C(C)C)no2)cc1	-3.2%	i	2.1%	12.6µM*	-8.6%	5.9%	-10.5%	-32.6%	-27.3%

Screens (PubChem)
